# In the library only some 3.2% were active in any assay of this set; here they are far more common.
# DNA Pol III inh = qHTS Assay for Inhibitors of DNA Polymerase III Holoenzyme System. reconstituted DNA polymerase III holoenzyme replication, biochemical. Potency, µM (top dose mostly 57.1 µM), inactives show at the top dose activity change, negative = inhibition. hit rate 0.25% among 71,000; note: potency is the fitted concentration of half-maximal effect; % is set by controls: 0 for no effect and ±100 for the full control effect
#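 Reconstituted *E. coli* holoenzyme (0.35 nM Pol III, 1 nM beta, 154 nM SSB, 2 nM primase) was preincubated with compound for 15 min at RT. Synthesis on 1.4 nM ssM13Gori ran 35 min, then was stopped with PicoGreen/EDTA and read as dsDNA fluorescence.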
# HEK293 cAMP cs = qHTS Assay for Agonists of the Thyroid Stimulating Hormone Receptor: Activators of Intracellular cAMP Concentrations in Parental HEK 293 | parental HEK293 CNG cAMP sensor, membrane potential fluorescence | Potency, µM (highest dose often 57.1 µM), without a hit: at the highest dose activation, most hits filed as activators | hit rate 2.5% among 73,000 | AID 938, 2007; note: potency is the fitted concentration of half-maximal effect; % of control where 0% means no effect; nearly all actives have a fitted effect of over 55% in size
#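 Counterscreen for endogenous-receptor signalling: CNG-channel HEK 293 cells report cAMP rise by membrane depolarization. After 60 min dye equilibration with 100 uM RO 20-1724, compounds incubated 30 min before bottom-read fluorescence at 590 nm.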
# TSHR agonist = qHTS Assay for Agonists of the Thyroid Stimulating Hormone Receptor; HEK293-CNG-TSHR cells (CNG channel as cAMP sensor), membrane potential dye, cAMP; Potency, µM (highest dose often 57.1 µM), inactives show at the highest dose activation, hits mostly activators; hit rate 0.48% among 73,000; active = well fitted activation curve with a large enough effect in the main read-out, with a control signal flat, not every such curve was filed as active; inconclusive = small, poorly fitted or top-dose-only effect, or a change in a side signal; inactive = no such curve, though single readings can be large or run the other way; % of control where 0% means no effect;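 note: the control signal comes from parental cells without the receptor; potency is the fitted concentration of half-maximal effect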
#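 HEK 293 cells stably expressing TSHR and a cAMP-gated CNG channel; parental CNG-only cells as counterscreen. Cells preloaded 60 min with membrane potential dye plus 100 uM RO 20-1724, then compound 30 min; fluorescence read at 590 nm.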
# BRCT PPI green = qHTS Assay for Inhibitors of BRCT-Phosphoprotein Interaction (Green Fluorophore) | hit rate 0.05% among 75,000 | BRCA1 BRCT-phosphopeptide binding, green fluorescence polarization | Potency, µM (highest dose often 76.9 µM), inactives show top-dose activity change, negative = inhibition, actives largely listed as inhibitors;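 note: potency is the fitted concentration of half-maximal effect; plate controls were peptide without protein for full effect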
#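 Fluorescence polarization: His-tagged BRCT (~35 kDa BRCA1 C-terminus, 250 nM) bound to 100 nM fluorescein-labeled phosphorylated 10-aa BACH1 peptide, pH 7.3 phosphate buffer with DTT and Tween 20. Compounds incubated 12 min at room temperature; inhibition read as lowered polarization.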
# BRCT inh red = qHTS Assay for Inhibitors of BRCT-Phosphoprotein Interaction (Red Fluorophore); Breast cancer type 1 susceptibility protein (Homo sapiens), P38398; AID 892, 2007; BRCT-phosphopeptide binding, red fluorescence polarization; Potency, µM (titrated, usually from 76.9 µM), inactives show top-dose activity change, negative = inhibition, most hits filed as inhibitors; hit rate 0.03% among 75,000; note: % is set by controls: 0 for no effect and ±100 for the full control effect
#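 Fluorescence polarization: 100 nM His-tagged BRCA1 BRCT with 100 nM TAMRA-labelled phospho-BACH1 decapeptide, phosphate buffer pH 7.3 with 150 mM NaCl, DTT, 0.01% Tween 20; 12 min RT. Binding inhibition seen as FP decrease.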
# YjeE inh = qHTS Assay for Inhibitors of YjeE. tRNA threonylcarbamoyladenosine biosynthesis protein TsaE (Escherichia coli (strain …. purified YjeE enzyme, qHTS inhibition assay. Potency, µM. hit rate 0.05% among 71,000
#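 Fluorescence polarization of a BODIPY Texas Red–ADP probe (2 uM) bound to purified YjeE (10 uM) was read after 15 min room-temperature incubation with compounds. Loss of polarization marks inhibitors; ADP serves as titrated control.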
# Starred values were filed as active, the others as inactive; i = inactive; ? = inconclusive; / = no result given; ! = not confirmed by another sample; [ ] = remark or other dose. Unless noted, calls come from the whole dose curve; as a rule, active = well fitted curve in the direction sought with a large enough effect; inconclusive = small, poorly fitted or top-dose-only effect, or another doubt; inactive = no such curve, though single readings can be large; an effect the other way counts as inactive or inconclusive.
SMILES,DNA Pol III inh,HEK293 cAMP cs,TSHR agonist,BRCT PPI green,BRCT inh red,YjeE inh
COc1ccc2[nH]cc(CCNc3nc(-c4ccoc4)nc4ccccc34)c2c1,0%,-8%,/,1%,1%,i
COc1ccc(OC)c(CNC(=O)C2CCN(S(=O)(=O)N3CCCC3)CC2)c1,-1%,3%,1%[11.4 µM],-2%,-1%,i
CCCCn1c(NC(=O)CC)c(C#N)c2nc3ccccc3nc21,-5%,25µM*,?,10%,-3%,i
Fc1ccc(-c2nnc(-c3ccc(Cl)cc3)o2)cc1,-3%,?,?,-4%,-2%,i
O=C(Nc1ccc2c(c1)OCCO2)c1ccc(S(=O)(=O)N2CCCCC2)cc1,-1%,-15%,7%,-1%,0%,i
Cc1oc2cc(O)cc(O)c2c(=O)c1-c1ccc2c(c1)OCCCO2,-7%,26%,4%,-1%,-1%,i
Cc1ccc2cc(CN(Cc3ccco3)C(=O)C3CCCCC3)c(=O)[nH]c2c1C,0%,20µM*,?,-1%,0%,i
COc1ccc(OC)c(C(=O)COC(=O)c2ccccc2O)c1,2%,25µM*,?,0%,-2%,i
CCc1nnc(NC(=O)CSc2nc3c(cc2C#N)CCC3)s1,0%,6%,-9%,-1%,-1%,i
COc1ccc(CC(CC(=O)O)C(=O)Nc2ccc(OC)cc2)cc1 (configuration not stated),-5%,8%,-2%,-4%,0%,i
c1ccc2[nH]c(SCCN3CCOCC3)nc2c1,-4%,7%,-5%,-1%,0%,i
Cc1cccc(CNc2nc(-c3ccccc3CN(C)C)nc3ccccc23)c1,1%,0.79µM*,?,6%,1%,i
CC(=O)N1CCN(c2ccccc2NC(=O)COc2ccc(Cl)cc2Cl)CC1,-6%,26%,28%,3%,-1%,i
O=C(CN1C(=O)c2ccccc2C1=O)OCC(=O)N1CCc2ccccc2C1,-6%,-3%,2%,-2%,0%,i
CC(=O)NCCSC(=O)c1ccc(F)cc1,-3%,3.2µM*,?,-2%,0%,i
C[n+]1cc2c3c(ccc2c2ccc4cc5c(cc4c21)OCO5)OCO3,32µM*!,-32%[25.6 µM],?,-1%[3.08 µM],0%,i
COc1ccc(C)cc1Cn1c(S(C)(=O)=O)nc2ccccc21,1%,?,?,1%,1%,i
Cc1cc(=O)oc2c(C)c(OCC(=O)N(C)C)ccc12,-4%,-5%,-16%,0%,0%,i
O[C@H](CNc1ccccn1)c1ccccc1,-3%[11.4 µM],-5%[11.4 µM],-1%[11.4 µM],0%[15.4 µM],2%[15.4 µM],i
Cc1nc(SCC(=O)Nc2ccc3c(c2)OCCO3)c2oc3ccccc3c2n1,8%,20%,4µM*,-2%,-1%,i
c1ccc(COn2c(-c3ccccc3)nc3c2CCc2nonc2-3)cc1,-2%,25µM*,?,-5%,-2%,i
Cc1cccc2cc3c(NC(=O)c4ccccn4)nn(C)c3nc12,-7%,21%,26%,-1%,-1%,i
N[C@@H](Cc1c[nH]c2ccc(O)cc12)C(=O)O,0%,?,?,-1%,1%,i
O=C1OC(c2ccc(O)c(-c3ccccc3)c2)(c2ccc(O)c(-c3ccccc3)c2)c2c(Cl)c(Cl)c(Cl)c(Cl)c21,-12%[11.4 µM],7%[11.4 µM],3%[11.4 µM],-2%[15.4 µM],1%[15.4 µM],i
Cc1cc(C)n2nc(SCC(=O)c3cc(C)n(-c4cc(C)on4)c3C)nc2n1,-5%,?,?,1%,1%,i
SMILES,DNA Pol III inh,HEK293 cAMP cs,TSHR agonist,BRCT PPI green,BRCT inh red,YjeE inh
CCCNC(=O)c1noc2c1CCc1ccccc1-2,1%,10%,7%,-1%,0%,i
O=C(OCc1nnc(-c2ccccc2)o1)C1=COCCO1,-1%,4%,1%,-1%,0%,i
N#Cc1cc2c(nc1SCC(=O)Nc1nccs1)CCCCC2,5%,20µM*,?,4%,1%,i
CC(C)C[C@@H](CC(=O)N[C@@H](CCCN)CC(=O)N[C@@H]1CCCC[C@H]1C(=O)N[C@H](CC(=O)N[C@@H](CCC(=O)O)CC(=O)O)Cc1ccccc1)NC(=O)[C@@H]1CCCC[C@H]1N,-3%,?,?,/,/,?
CC(C)c1cccc2c([Si](C)(C)C)c3c(nc12)-c1cccc(=O)n1C3,-2%,25µM*,?,3%,-3%,i
N#CC1=C(N)S[C@H](C(=O)C23CC4CC(CC(C4)C2)C3)[C@H]1c1ccncc1,9%,16%,1.3µM*,0%,-3%,i
CCOC(=O)c1ccc(N2C(=O)CC(SCC(N)C(=O)OCC)C2=O)cc1 (configuration not stated),-4%,3.2µM*,?,0%,1%,i
CN1C(=O)C2(Nc3ccccc3-c3nc4ccccc4n32)c2ccccc21 (configuration not stated),-5%,10%,22%,-3%,-1%,i
O=C(NCc1ccc(N2CCCC2=O)cc1)c1cn(CCc2ccccc2)nn1,0%,-2%,0%,-3%,-1%,i
CC1CCN(C(=O)c2cccc(S(=O)(=O)N3CCCCC3)c2)CC1,-2%,21%,24%,0%,-1%,i
O=C(CSc1nnc(C23CC4CC(CC(C4)C2)C3)o1)Nc1ccc(N2CCOCC2)c(Cl)c1,5%,-2%,17%,0%,0%,i
CCn1c(C(=O)N2CCC(C(=O)NCCCSC3CCCCC3)CC2)cc2sccc21,6%,16µM*,?,-1%,3%,i
COCCNc1nc2c(c(=O)n(C)c(=O)n2C)n1Cc1cccc(C)c1,4%,17%,8%,-2%,0%,i
COc1cc(Cn2c(-c3nonc3N)nc3ccccc32)ccc1C,-8%,25µM*,?,2%,0%,i
COc1ccc(S(=O)(=O)Cc2ccc(C(=O)N3CCN(c4ccc(Cl)cc4)CC3)o2)cc1,6%,18%,20µM*,0%,0%,i
Cc1cc(C)cc(CC2CC(=O)N(c3nc(C)cc(C)n3)C2=O)c1 (configuration not stated),-6%,3%,3%,1%,-1%,i
CCCCNc1nc(C)nc2c1nc(-c1ccccc1)n2CCN1CCCCC1,-6%,13µM*,?,0%,0%,i
